# Screening data (PubChem)
# In the library only some 12% were active in any assay of this set; here they are far more common.
# JMJD2A Tudor = qHTS Assay for Inhibitors of JMJD2A-Tudor Domain; actives 4.4% (n = 390,000); AID 504339, 2011; Lysine-specific demethylase 4A (Homo sapiens), O75164; Potency, µM (highest dose often 114 µM), for the others: at the highest dose activity change, negative = inhibition, usual class: inhibitors; AlphaScreen JMJD2A-Tudor / H3K4me3 peptide binding; further: potency means the concentration at half of the fitted maximal effect; on the % scale 0 is the no-effect control and ±100 the full control effect; nearly all actives have a fitted effect of over 50% in size
# PI5P4Ka inh = qHTS for Inhibitors of phosphatidylinositol 5-phosphate 4-kinase (PI5P4K); Phosphatidylinositol 5-phosphate 4-kinase type-2 alpha (Homo sapiens), P48426; PI5P4Kalpha enzyme, ADP-Glo luminescence, 60 min; hits give low values; max response, %; actives 1.2% (n = 330,000); active means max response of -50% or lower; inconclusive means between -30% and -50%; inactive means -30% or higher; further: value at the top dose of about 77 µM; on the % scale 0 is the no-effect control and ±100 the full control effect
# Target sequence (P48426 whole entry, looked up): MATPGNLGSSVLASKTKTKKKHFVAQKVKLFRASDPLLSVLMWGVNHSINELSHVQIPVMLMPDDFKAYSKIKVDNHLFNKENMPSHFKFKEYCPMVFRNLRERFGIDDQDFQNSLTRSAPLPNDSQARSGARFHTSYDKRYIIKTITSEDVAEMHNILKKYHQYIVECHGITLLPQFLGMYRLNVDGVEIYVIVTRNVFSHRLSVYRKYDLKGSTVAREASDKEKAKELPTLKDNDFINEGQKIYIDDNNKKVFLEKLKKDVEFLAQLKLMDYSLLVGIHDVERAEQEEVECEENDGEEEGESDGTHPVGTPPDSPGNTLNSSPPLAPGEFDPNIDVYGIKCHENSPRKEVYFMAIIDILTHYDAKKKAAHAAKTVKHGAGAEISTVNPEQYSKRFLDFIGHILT
#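 Quantitative HTS of the MLSMR library against PI5P4Kalpha with substrate. ATP added last at 5 microM final; room temperature, 60 minutes. Remaining ATP depleted, ADP converted and read as luminescence.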
# PLK1 PBD block = qHTS for Inhibitors of PLK1-PDB (polo-like kinase 1 - polo-box domain): Primary Screen; Serine/threonine-protein kinase PLK1 (Homo sapiens), P53350; Plk1 PBD binding of FITC phosphopeptide, fluorescence polarization; Potency, µM, inactives show max response, negative = inhibition, usual class: inhibitors; actives 2.8% (n = 360,000); AID 720504, 2013; further: potency means the concentration at half of the fitted maximal effect; series mostly up to about 57 µM; on the % scale 0 is the no-effect control and ±100 the full control effect; nearly all actives have a fitted effect of over 65% in size
# HP1b chromo inh = HTS for Inhibitors of HP1-beta Chromodomain Interactions with Methylated Histone Tails; AlphaScreen HP1-beta / biotin-H3K9me3 peptide binding; actives 0.56% (n = 390,000); Potency, µM (highest dose often 114 µM), inactives show at the top dose activity change, negative = inhibition, actives largely listed as inhibitors; further: potency means the concentration at half of the fitted maximal effect; nearly all actives have a fitted effect of over 70% in size
#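 AlphaScreen: HP1-beta (50 nM) preformed 30 min with biotin-H3(1-18)K9me3 peptide (50 nM) in PBS pH 7.4, 0.01% Tween-20. Compound added for 30 min at RT, then streptavidin donor/nickel chelate acceptor beads (10 ug/mL) for 30 min.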
# BAZ2B inh = qHTS Assay for Inhibitors of BAZ2B | AlphaScreen BAZ2B-H3K14Ac peptide displacement | Potency, µM (doses to about 114 µM), for the others: at the highest dose activity change, negative = inhibition, hits mostly inhibitors | actives 4.4% (n = 360,000) | AID 504333, 2011; further: potency means the concentration at half of the fitted maximal effect; on the % scale 0 is the no-effect control and ±100 the full control effect; nearly all actives have a fitted effect of over 60% in size
#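 AlphaScreen luminescence quantifies BAZ2B engagement of H3K14Ac peptide; the protein and biotinylated peptide are both at 50 nM final, buffer PBS pH 7.4 with 0.01% Tween-20, all steps at room temperature.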
# G9a inh = qHTS Assay for Inhibitors of Histone Lysine Methyltransferase G9a. Potency, µM (series often up to 102 µM), without a hit: top-dose activity, negative = inhibition, actives largely listed as inhibitors. Histone-lysine N-methyltransferase EHMT2 (Homo sapiens), Q96KQ7. AID 504332, 2011. actives 8.8% (n = 350,000). G9a H3K9 monomethylation, AlphaScreen, 2 h; further: potency means the concentration at half of the fitted maximal effect; on the % scale 0 is the no-effect control and ±100 the full control effect; nearly all actives have a fitted effect of over 75% in size
#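 Step 1: enzyme (final 20 nM) with compound, 15 min RT. Step 2: substrate peptide 500 nM and SAM 20 uM, 2 h RT. Step 3: anti-H3K9me1 antibody and AlphaScreen beads, 10 min, then plate read.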
# Active calls of the source: *; ? = inconclusive; / = no result given; ! = repeats disagree; [ ] = another dose, or the depositor's remark. Unless noted, the call rests on the fitted dose curve; in most records, active means well fitted curve in the direction sought with a large enough effect; inconclusive means small, poorly fitted or top-dose-only effect, or another doubt; inactive means no such curve, though single readings can be large; an effect the other way counts as inactive or inconclusive.
SMILES,JMJD2A Tudor,PI5P4Ka inh,PLK1 PBD block,HP1b chromo inh,BAZ2B inh,G9a inh
COc1cc(/C=C(\C#N)C(=O)Nc2ccc3c(c2)OCCO3)ccc1O,-35.1%,-55.8*,16.2%,3.8%,-22.8%,?
CCSc1nnc(NC(=O)C2CCCN(S(=O)(=O)c3cnc[nH]3)C2)s1 (stereo not drawn),?,-9.5,29.9µM*,14.8%,3.3%,?
COc1ccc(CN2CCN(Cc3ccc(C(F)(F)F)cc3)CC2)cc1,7.94µM*,-7.3,-9.8%,?,25.1µM*,7.08µM*
COc1cc2cc(CNc3ccc(C)cc3)c(=O)n(CC(=O)Nc3ccc(F)cc3F)c2cc1OC,-19.0%,/,/,10.9%,-12.1%,?
CCOc1ccc(OCCOCCNCCOC)cc1,10µM*,3.3,5.2%,6.2%,-31.8%,?
CC(=O)NCCC(=O)Nc1cc(S(=O)(=O)N2CCCCC2)ccc1N1CCCCC1,-11.3%,1.8,-3.0%,29.4%,3.8%,5.7%[12.7 µM]
N#CC1(NC(=O)CSc2nnc(-c3ccccc3F)n2N)CCCCC1,8.2%,3.4,-0.8%,57.8%,7.2%,2.9%[0.501 µM]
CN(C)S(=O)(=O)c1ccc(N2CCCC2)c(C(=O)Nc2ccccc2Br)c1,-17.4%,10.4,1.9%,27.7%,6.4%,44.7µM*
COc1ccc(CNc2nc3ccccc3n2Cc2ccc(C)cc2)cc1OC,-34.5%,-6.2,-8.3%,-1.9%,?,79.4µM*
O=C(Nc1ccccc1C(F)(F)F)c1noc2c1CCCCC2,38.9%,/,/,69.2%,82.0%,29.3%[59 µM]
O=C(COC(=O)c1cc(S(=O)(=O)N2CCc3ccccc3C2)ccc1Cl)NCc1ccco1,79.4µM*,?,?,?,?,39.8µM*
O=S(=O)(NCC(c1cccnc1)N1CCN(c2ccc(F)cc2)CC1)c1cc(F)ccc1F (stereo not drawn),?,/,-0.5%,11.0%,/,/
Cc1ccc(NC(=O)c2cccc(NC(=O)/C=C/c3ccco3)c2)cc1C,-33.1%,-63.9*,-9.4%,-25.5%,-36.8%,?
Cc1ccc(C)c2c1N(Cc1ccccc1)C(=O)C21OCCO1,-11.9%,7.6,2.1%,32.9%,4.2%,/
CC1(C(=O)NS(=O)(=O)c2ccc(Cl)cc2)CCN1C(=O)c1ccc(C2CCCCC2)cc1 (stereo not drawn),/,-0.1,-24.7%,/,/,/
CCC1=NN(C(=O)c2ccc(C)cc2)C(O)(c2ccc(Br)cc2)C1 (stereo not drawn),-32.0%,2.3,-11.4%,13.6%,?,22.9%[59 µM]
CC(=O)c1c(C)nc(-c2ccc(OCC(=O)Nc3ccc(F)cc3)cc2)n1O,-13.0%,-3.8,-6.3%,22.9%,-26.0%,17.8µM*
COc1ccc(N(CC(=O)NCc2ccco2)C(=O)CNS(=O)(=O)c2ccc(Cl)cc2)cc1,-21.1%,1.9,-7.2%,21.0%,-20.7%,-1.5%[59 µM]
COc1cc(N)ccc1Nc1c2ccccc2nc2ccccc12,/,-54.9*,-8.1%,/,/,/
O=C(COCc1cc(-c2cccs2)on1)NCc1ccccc1Cl,-4.0%,/,/,20.1%,5.9%,0.7%[59 µM]
Cc1nn(C)c2c1c(-c1ccccc1)cc(=O)n2Cc1ccc(F)cc1,34.3%,/,/,123.3%,36.9%,43.5%[59 µM]
COc1ccc(-c2cccc3c2NC(=O)C3=O)cc1OC,?,-1.8,26.7µM*,9.7%,/,/
Cc1cc(C)n2c(Nc3ccccc3)c(-c3ccccc3)nc2n1,-13.7%,/,/,27.7%,-23.9%,-3.9%[59 µM]
Oc1ccccc1/C=N/N1CCCCC1,-30.8%,0.0,-10.3%,16.8%,/,-30.6%
CCCNC(=O)N1CCN(S(C)(=O)=O)CC1,-6.8%[11.4 µM],-4.0,-3.7%,36.8%,-10.6%,39.8µM*
